Assay results reported in PubChem BioAssay AID1159580 (chemical genetic matrix, 2015).
Among all 5,500 compounds or so, about 2,000 (36%) were called active. About 18% were inconclusive and are not listed. Cut-off read from the data, not from the text of the source: active = normalized growth mostly below about 0.91 (no sharp cut-off); inconclusive = no clear call, values can overlap the other calls; inactive = mostly above about 0.92. This is one part of the list.

Test: chemical genetic growth profiling, strain panel (AID 1159580);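 note: tested at 20 µM; growth read once vehicle control cultures reached saturation at 30 °C; 1 = growth at the plate median or of vehicle wells; lower values mean less growth of the strain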
Conditions: S. cerevisiae deletion strains, growth OD
[1] = locus YAL013W, strain DEP1, active compounds read low
[2] = locus YBR229C, strain ROT2, active compounds read low
[3] = locus YDL101C, strain DUN1, active compounds read low
[4] = locus YDR150W, strain NUM1, active compounds read low
[5] = locus YEL061C, strain CIN8, active compounds read low
[6] = locus YGR078C, strain PAC10, active compounds read low
[7] = locus YGR229C, strain SMI1, active compounds read low
[8] = locus YHR030C, strain SLT2, active compounds read low
[9] = locus YHR087W, strain rtc3, active compounds read low
[10] = locus YJR043C, strain POL32, active compounds read low
[11] = locus YJR075W, strain HOC1, active compounds read low
[12] = locus YLR039C, strain RIC1, active compounds read low
[13] = locus YLR058C, strain SHM2 (second series), active compounds read low
[14] = locus YLR085C, strain ARP6, active compounds read low
[15] = locus YLR262C, strain YPT6, active compounds read low
[16] = locus YML094W, strain GIM5, active compounds read low
[17] = locus YMR219W, strain ESC1, active compounds read low
[18] = locus YMR263W, strain SAP30, active compounds read low
[19] = locus YNL153C, strain GIM3, active compounds read low
[20] = locus YNL298W, strain CLA4 (second series), active compounds read low
[21] = locus YNL322C, strain KRE1, active compounds read low
[22] = locus YNR030W, strain Alg12, active compounds read low
[23] = locus YPL055C, strain LGE1, active compounds read low
[24] = locus YPL241C, strain CIN2, active compounds read low
[25] = locus YPR135W, strain CTF4, active compounds read low

Measured: normalized growth

CN1CCCC12NCCc1c2[nH]c2ccccc12 (configuration not stated)
inactive: [1] 0.993 | [2] 1 | [3] 1 | [4] 0.98 | [5] 0.998 | [6] 0.993 | [7] 0.997 | [8] 0.981 | [9] 0.986 | [10] 0.999 | [11] 0.973 | [12] 0.976 | [13] 0.987 | [14] 0.991 | [15] 0.976 | [16] 1.06 | [17] 1.01 | [18] 0.985 | [19] 1 | [20] 0.982 | [21] 1 | [22] 0.965 | [23] 1.01 | [24] 0.969 | [25] 1.03

c1ccc2c(c1)CCc1c-2[nH]c2ccccc12
active: [1] 0.641 | [2] 0.682 | [3] 0.62 | locus YDL134C, strain PPH21, active compounds read low 0.461 | [4] 0.704 | [5] 0.415 | [6] 0.732 | [7] 0.735 | [8] 0.137 | [9] 0.748 | [10] 0.751 | [11] 0.562 | [12] 0.162 | [13] 0.827 | [14] 0.109 | [15] 0.142 | [16] 0.467 | [17] 0.783 | [18] 0.634 | [19] 0.7 | [20] 0.23 | [21] 0.91 | [22] 0.418 | locus YOL006C, strain TOP1, active compounds read low 0.115 | [23] 0.322 | [24] 0.416 | [25] 0.294
